This is an account of results in PubChem BioAssay.

Active and inactive are the calls of the source.

This assay is described as follows: yeast growth modulation, basal conditions, primary screen, YJM789 clinical isolate, OD600, 24 h (AID 1089).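 Also: growth of clinical yeast isolate S. cerevisiae YJM 789 seeded 1000 cells per well; test concentration not given here.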 To be noted: S. cerevisiae YJM789 growth, higher = more signal, called active from +8 up or from −8 down.
`C=CCC(OC(C)=O)[C@@H]1[C@@H](N(Cc2cccc3ccccc23)C(=O)c2ccc(-c3ccccc3)cc2)c2cc(OCCCO)ccc2N1C(=O)Cc1ccc2ccccc2c1` (stereo not given in full): the z-score was -0.616 (inactive).
The figure for `O=C(NC1CC1)[C@@H]1c2ccccc2C(=O)N(Cc2ccc(OC(F)(F)F)cc2)[C@H]1c1ccc(CO)cc1` is -0.112 (inactive).
For the compound `O=C(NC1CC1)[C@@H]1c2ccccc2C(=O)N(CC23CC4CC(CC(C4)C2)C3)[C@H]1c1ccc(CO)cc1`, the z-score was -0.706 (inactive).
As for `CC(=O)NCCCC[C@@H]1NC(=O)[C@H]2C[C@@H](C(=O)NCCCCCCNC(=O)CS)[C@@H](c3cccc(OCCO)c3)N2C1=O`, the figure is 0.828 (inactive); as for `O=C1O[C@@H](c2ccccc2)[C@@H](c2ccccc2)N2[C@@H](c3ccc(OCCO)cc3)[C@]3(C(=O)Nc4ccc(C#CC5(O)CCCCCC5)cc43)[C@@H](C(=O)O)[C@H]12`, 2.79 (inactive).
With `COC(=O)[C@@]1(Cc2ccccc2)[C@H]2c3cc(C(=O)N(C)C)n(Cc4ccc(C(F)(F)F)nc4)c3C[C@H]2CN1C(=O)c1ccccc1`, the z-score was 1.06 (inactive).
The figure for `CN1C(=O)C2C(C1=O)C1C=C(c3ccc(CO)cc3)C2C(C2CC2)N1C` (stereo not given) is 0.724 (inactive); for `O=C1C=C(c2ccccc2)C(=O)C2=C1CC([C@H]1Oc3ccccc3S(=O)(=O)N3CCC[C@@H]13)=CC2` it is -0.418 (inactive).
As for `C=C(COC)C(=O)CC[C@@H](OC(C)=O)c1ccccc1OCCO`, the figure is -1.89 (inactive); as for `COCCOC(=O)N1C(=O)[C@@]2(c3cc(C#CCCO)ccc31)[C@H](c1ccccc1OCCO)N1[C@H](c3ccccc3)[C@H](c3ccccc3)OC(=O)[C@H]1[C@@H]2C(N)=O`, 1.48 (inactive).
